# In all, about 410,000 compounds went through this assay and about 7,200 (1.8%) were called active. About 7% were inconclusive and are not listed. The full list was thinned out, with actives kept by preference. A number with no mark means an inactive call. The call rests on the fitted dose curve; in most records, active means well fitted activation curve with a large enough effect; inconclusive means small, poorly fitted or top-dose-only effect, or another doubt; inactive means no such curve, though single readings can be large or run the other way.
# Test: qHTS of TDP-43 Inhibitors; further: nearly all actives have a fitted effect of over 50% in size; on growth rescue (activation): % of control where 0% means no effect
# Details: TDP-43 expressing yeast growth rescue, BacTiter-Glo, 24 h; series mostly up to 46.1 µM; growth rescue (activation): at the top concentration
# Summary of the method: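 Galactose-induced TDP-43 yeast, OD600=0.02, compound pinned; 24 hr, 30 deg C; BacTiter-Glo luminescence for growth. Inhibitors of TDP-43 toxicity read as activators.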
# Potency means the concentration at half of the fitted maximal effect.
SMILES,growth rescue (activation),Potency
COC(=O)CSc1ncnc2c1cnn2-c1ccc(C)cc1C,,17.8 µM (active)
NS(=O)(=O)c1ccc2nc(NC(=O)COc3ccccc3)sc2c1,24% [at 9.22 µM],
CNC(=O)c1ccsc1NC(=O)c1ccc(S(=O)(=O)N2CCc3ccccc32)cc1,26.1%,
Cc1ccc(NC(=O)COc2ccc(-n3ccnc3)cc2)cc1Cl,-4.75%,
CCOc1ccc(CNCc2c(C(=O)O)c(C)n(Cc3cccc(OC)c3)c2C)cc1OC,20.8%,
CCc1nc2nc(C)cc(Nc3ccc(F)c(Cl)c3)n2n1,24.6%,
CCc1cc2c(SCC(=O)Nc3ncc(Cl)c(C)c3Cl)ncnc2s1,29.1%,
COc1ccc(OCCCn2c(C)nc3cc(C)c(C)cc32)cc1,21.8%,
Cc1c(Cl)cccc1NC(=O)C(=O)NCCc1csc2nc(-c3ccccc3F)nn12,29.8%,
COCCNC(=O)c1ccc2c(c1)N=C(C)c1cc(C)ccc1S2,4.19%,
O=S(=O)(NCC1OCCc2ccccc21)c1ccccc1 (stereo not drawn),,10 µM (active)
Cc1ccc(C)c(Cn2c(C)c(CNCc3ccc(F)cc3)c(C(=O)O)c2C)c1,,inactive
O=C(CN1C(=O)COc2ccc(S(=O)(=O)N3CCOCC3)cc21)N1CCN(c2cccc(Cl)c2)CC1,12.5%,
COc1cc(Br)c(-c2sc(Nc3ccccc3)n[n+]2-c2ccccc2)cc1OC,6.16%,
CCOc1ccc(NC(=O)Cn2c(C)ccc(C#N)c2=O)cc1,-1.23%,
CCOc1ccc(CNC(=O)c2ccc3c(c2)nnn3C2CCCC2)cc1,21.2%,
CCn1cc2nc(SCc3ccccc3Cl)n(CCc3ccccc3)c(=O)c2n1,-12%,
CCCn1c(=O)c(-c2ccccc2)c(O)c2ccccc21,,22.4 µM (active)
COc1ccc(Nc2cc(Sc3ccc(OC)cc3)ncn2)cc1,,22.4 µM (active)
COC(=O)C1NN=C(C(=O)c2ccc(Br)cc2)C1c1cccc(Br)c1 (stereo not drawn),,25.1 µM (active)
CC(C)(C)c1ccc(S(=O)(=O)NC(=O)C2(C)CCN2C(=O)CC2CC2)cc1 (stereo not drawn),12.9%,
CN(Cc1ccccc1)C(=O)c1cc2c(=O)n(C)c3ccccc3c2s1,-22%,
CC1CCc2noc(NC(=O)c3ccc([N+](=O)[O-])cc3)c2C1 (stereo not drawn),6.42%,
COc1ccc(OC)c(CNC(=O)c2c3c(nc4ccccc24)C(=O)N(C2CCCCC2)C3)c1,2.95%,
CC1=C(c2ccc(C)c(C)c2)S(=O)(=O)NC1=NCc1ccccc1Cl,-4.02%,

SMILES,growth rescue (activation),Potency
CC(=O)NNC(=O)c1csc(Cc2c(Cl)sc3ccc(Cl)cc23)n1,2.99%,
Cn1c(=O)c2c(ncn2CC(=O)Nc2cccc(C(F)(F)F)c2)n(C)c1=O,20.5%,
O=[N+]([O-])c1ccc2oc(-c3cccc(O)c3)nc2c1,,7.94 µM (active)
O=C1C2C3C=CC(C4CC34)C2C(=O)N1c1nccs1 (stereo not drawn),21.6%,
COc1ccc(NC(=O)C2Cc3c(-c4ccc(Cl)cc4)ccnc3O2)cc1 (stereo not drawn),,14.1 µM (active)
CS(=O)(=O)N(CC(O)Cn1c2ccccc2c2ccccc21)c1cccc2ccccc12 (stereo not drawn),-13.6%,
CC1=NNC(=O)C1CCC(=O)N/N=C\c1cccc(Cl)c1 (stereo not drawn),-7.49%,
Cc1ccc(F)cc1NC(=O)CCSc1nc(-c2ccco2)cc(C(F)(F)F)n1,0%,
CCC(=O)N1c2ccccc2CC1C(=O)N1CCN(c2cccc(OC)c2)CC1 (stereo not drawn),0%,
O=C(Cn1cc(SCc2ccccc2)c2ccccc21)N1CCCCC1,0%,
CCC(C)N(C(=O)CSc1ncnc2c1cnn2-c1ccccc1)C1CCS(=O)(=O)C1 (stereo not drawn),21.9%,
CCC(=O)N1CCc2cc(Br)cc(S(=O)(=O)CCC(=O)NCCc3ccc(OC)c(OC)c3)c21,-3.94%,
Cc1cc(C)cc(NC(=O)Cn2nc(N3CCN(c4ccccc4)CC3)ccc2=O)c1,20.2%,
COc1ccc(S(=O)(=O)NCC(c2ccc(N(C)C)cc2)N2CCc3ccccc32)cc1OC (stereo not drawn),-42.7% [at 9.22 µM],
O=C1C=C(c2cccc(Cl)c2)C[C@@H](c2ccc(F)cc2)C1,,22.4 µM (active)
COc1ccc(CN2CCCC(CNC(=O)c3ccc(F)cc3)C2)cc1OC (stereo not drawn),-11.7% [at 0.397 µM],
CCn1c(CSCc2c(Cl)cccc2Cl)n[nH]c1=S,,11.2 µM (active)
COc1ccc(N2CCN(C(=O)CCSCc3ccccc3F)CC2)cc1,10.3%,
COc1ccc(CCNc2cc(C)nc3c(-c4ccc(Cl)cc4)c(C)nn23)cc1OC,,20 µM (active)
CCN1CCN(c2ncnc3c2cnn3-c2ccc(C)c(C)c2)CC1,-11.6%,
CCOC(=O)C1CCN(c2ncnc3c2c(-c2ccccc2)cn3-c2cccc(C)c2)CC1,14.6%,
Cc1oc2ccc(O)c(CN3CCC(C)CC3)c2c1C(=O)Nc1ccccc1,18.6%,
Cn1c(=O)c(C(=O)Nc2ncccn2)c(O)c2ccccc21,-9.83%,
Cc1ccc(-c2ccc(CN3C(C(C)C)C(=O)N(Cc4cn(CCC5OCCO5)nn4)CCS3(=O)=O)cc2)cc1 (stereo not drawn),,31.6 µM (active)
CCOC(=O)C1CCCN(C(=O)c2ccc3c(c2)sc2nc(-c4ccc(CC)cc4)cn23)C1 (stereo not drawn),19.4%,

SMILES,growth rescue (activation),Potency
CC(=O)c1ccc(NC(=O)c2nc3nc(C)cc(C(F)F)n3n2)cc1,21.4%,
CCCOc1ccc(F)cc1-c1cc(C(=O)Nc2ccc(F)c(Cl)c2)[nH]n1,,8.91 µM (active)
O=C(c1ccccc1)c1ccc2nc(N3CCCCC3)c3nncn3c2c1,,20 µM (active)
Cc1ccc(-c2cnc(C3CC3)o2)cc1S(=O)(=O)Nc1cccc(C)c1C,17%,
O=C(O)c1ccc(NS(=O)(=O)c2cccc3nsnc23)cc1,-12.3%,
COc1ccc(-c2nc(S(=O)(=O)c3ccccc3)c(N3CCCCC3)o2)cc1,3.8%,
CCN(CCCNC(=O)c1cc2c(=O)n(CC)c3ccccc3c2s1)Cc1ccccc1,2.18%,
CCOC(=O)N1CCC(NC(=O)c2cnn(-c3cccc(C)c3)c2C2CCN(C(=O)OC(C)(C)C)CC2)CC1,-5.08%,
CCOc1ccc(NC(=O)c2cnn(-c3ccccc3)c2-n2cccc2)cc1,-9.72% [at 9.22 µM],
O=C(NCCCN1CCN(c2cccc(Cl)c2)CC1)c1nnc(Cc2ccc(F)cc2Cl)o1,14.6%,
CCCCCC(=O)Nc1ccc(-c2cn3cccnc3n2)cc1,-7.99%,
CCN(CC)S(=O)(=O)c1ccc2c(c1)c(=O)c(C(=O)N1CCN(c3cccc(Cl)c3)CC1)cn2C,15.9%,
CCOc1ccc(N(CC)S(=O)(=O)N2CCCC(C(=O)NCc3ccc(SC)cc3)C2)cc1 (stereo not drawn),14.4%,
CCOc1ccc(CNC(=O)C2CCCN(S(=O)(=O)N(CC)c3ccc(OCC)cc3)C2)cc1 (stereo not drawn),18%,
COc1ccc(-n2c(=O)c3ccccc3n(Cc3ccccc3Cl)c2=O)cc1,15.2%,
O=C(CC(NCc1cccnc1)C(=O)O)Nc1ccc(O)cc1 (stereo not drawn),0.784%,
Cc1nc2ccc(S(=O)(=O)NC(C(=O)NCc3ccccc3Cl)C(C)C)cc2s1 (stereo not drawn),23.9%,
CCCCc1nn2c(=O)cc(COC(=O)c3ccc(NC(=O)c4ccccc4C)cc3)nc2s1,6.4%,
CCN(CCn1cccn1)Cc1cn[nH]c1-c1ccc(OC)cc1F,3.87%,
Cc1cccn2c(=O)c3cc(C(=O)NC(C)c4ccccc4)c(=N)n(CCCO)c3nc12 (stereo not drawn),-8.98%,
Cc1ccc(OCC(=O)Nc2ccc3oc(=O)ccc3c2)cc1C,8.17%,
CC(=O)N1CCc2cc(S(=O)(=O)NC(Cc3ccccc3)C(=O)NCc3ccc(C)cc3)ccc21 (stereo not drawn),12.9%,
O=C(Nc1cccc(F)c1)NC1CCCc2ccccc21 (stereo not drawn),,12.6 µM (active)
N/C(=N\OC(=O)CCC1CCCCC1)c1ccccn1,,8.91 µM (active)
CCOCCc1nn2c(=O)cc(COC(=O)CNC(=O)c3ccc(C(C)(C)C)cc3)nc2s1,7.41%,

SMILES,growth rescue (activation),Potency
CN1CCN(C(CNC(=O)c2ccccc2F)c2ccc3c(c2)OCO3)CC1 (stereo not drawn),22.5%,
O=C(Cc1ccc([N+](=O)[O-])cc1)NCCS(=O)(=O)N1CCN(c2ccccc2)CC1,10.9%,
CC(C)Oc1cc(F)ccc1-c1cc(C(=O)Nc2cccc(Cl)c2)[nH]n1,-0.284%,
O=C1CC(c2cccc(Br)c2)C2=C(CCCC2=O)N1 (stereo not drawn),5.37%,
COc1ccc(CCNC(=O)c2ccc3c(c2)sc2nc(-c4ccc(C)cc4)cn23)cc1OC,19.4%,
O=C(COc1ccccc1Cl)Nc1ccc2nc(SCC(=O)N3CCCC3)sc2c1,5.47%,
COc1ccc2c(Sc3ccc(C)cc3)c(C(=O)NC(C)c3ccccc3)[nH]c2c1 (stereo not drawn),4.22%,
Cc1ccc(Nc2nc3ccccc3nc2-n2nc(C)cc2C)c(Cl)c1,27.7%,
O=C1C2C3C=CC(C3)C2C(=O)N1c1ccc(S(=O)(=O)Nc2nccs2)cc1 (stereo not drawn),-11.2%,
Oc1ccc(-c2cccc(-c3ccc(O)cc3)c2)cc1,,6.31 µM (active)
Cc1ccc2cccc(NC(=O)c3ccc(OC(C)C)cc3)c2n1,,11.2 µM (active)
Cc1ccc(CCN2CC(C(=O)NCCc3ccccc3)CC2=O)cc1 (stereo not drawn),4.24%,
Cc1cccc(Cn2c(SCc3ccc(C(=O)N4CCC(C)CC4)cc3)nc3ccncc32)c1,-2.39%,
Cc1ccc2c(N)c(C(=O)c3ccccc3)sc2n1,,14.1 µM (active)
CCOc1ccc(N(Cc2ccccc2)C(=O)c2nc(SCC)ncc2Cl)cc1,-20.1%,
CCC(=O)N1CCc2cc(S(=O)(=O)NC(Cc3ccccc3)C(=O)NCc3ccccc3)ccc21 (stereo not drawn),16.9%,
CCOc1ccc(CNC(=O)c2cc(=O)[nH]c3ccc(S(=O)(=O)N4CCCCC4)cc23)cc1,0%,
CCC(C)C(=O)Nc1ccccc1N1CCN(c2ccc(F)cc2)CC1 (stereo not drawn),,25.1 µM (active)
O=C1N(Cc2ccccc2)c2ccc(Cl)cc2C1(O)c1c[nH]c2ccccc12 (stereo not drawn),25.9%,
CCCCOc1ccc(NC(=O)c2cc3c(n(-c4ccc(Cl)cc4)c2=O)CCCC3=O)cc1,-8.97%,
Cc1nn(C(C)C(=O)NCCc2ccccc2)c(=O)c2c1sc1ccccc12 (stereo not drawn),7.28%,
CCn1c(COc2ccc(OC)cc2)nnc1SCC(=O)Nc1cc(OC)ccc1OC,,17.8 µM (active)
COc1ccc(N2CCN(S(=O)(=O)CCNC(=O)C(c3ccccc3)c3ccccc3)CC2)cc1,17.7%,

# Reference: PubChem BioAssay AID652104 (National Center for Advancing Translational Sciences (NCATS), 2013)
